For assay [1], the target named is Protein kinase C eta type (Homo sapiens) (UniProt P24723). As to conditions: at 1 µM; call rule not given here.
For assay [2] the target is unchanged. As to conditions: at 10 µM.
Assay [3] addresses Protein kinase C theta type (Homo sapiens) (UniProt Q04759). As to conditions: at 1 µM.
Assay [4] has the same target. As to conditions: at 10 µM.
The target in assay [5] is T1, Serine/threonine-protein kinase D1 (Homo sapiens) (UniProt Q15139).
T1 sequence (whole entry): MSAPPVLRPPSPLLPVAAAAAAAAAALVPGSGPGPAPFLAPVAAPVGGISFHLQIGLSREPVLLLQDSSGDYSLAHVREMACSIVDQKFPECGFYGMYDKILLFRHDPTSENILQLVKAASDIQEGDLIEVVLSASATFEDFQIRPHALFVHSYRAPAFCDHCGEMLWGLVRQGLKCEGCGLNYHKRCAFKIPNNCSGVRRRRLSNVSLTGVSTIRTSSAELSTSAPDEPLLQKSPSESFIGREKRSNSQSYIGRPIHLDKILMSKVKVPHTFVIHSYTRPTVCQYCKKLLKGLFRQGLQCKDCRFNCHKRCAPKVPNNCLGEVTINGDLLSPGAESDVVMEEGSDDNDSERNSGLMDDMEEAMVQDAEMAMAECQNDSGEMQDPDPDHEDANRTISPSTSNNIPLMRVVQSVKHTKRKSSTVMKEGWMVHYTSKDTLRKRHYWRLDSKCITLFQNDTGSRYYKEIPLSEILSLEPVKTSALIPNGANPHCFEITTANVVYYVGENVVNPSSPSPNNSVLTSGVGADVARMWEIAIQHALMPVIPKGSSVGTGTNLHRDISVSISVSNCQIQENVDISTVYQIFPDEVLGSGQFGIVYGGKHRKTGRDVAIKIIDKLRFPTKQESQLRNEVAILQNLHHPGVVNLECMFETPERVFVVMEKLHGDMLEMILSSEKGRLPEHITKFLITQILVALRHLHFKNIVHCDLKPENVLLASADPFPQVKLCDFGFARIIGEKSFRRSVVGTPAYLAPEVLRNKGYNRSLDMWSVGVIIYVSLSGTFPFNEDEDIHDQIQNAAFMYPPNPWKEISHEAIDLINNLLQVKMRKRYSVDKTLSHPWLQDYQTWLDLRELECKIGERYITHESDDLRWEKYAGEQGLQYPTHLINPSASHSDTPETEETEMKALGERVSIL
As to conditions: at 1 µM.

For assay [6], the target named is T1, Serine/threonine-protein kinase D1 (Homo sapiens). As to conditions: at 10 µM.
Assay [7] deals with T2, Serine/threonine-protein kinase D2 (Homo sapiens) (UniProt Q9BZL6).
T2 sequence (whole entry): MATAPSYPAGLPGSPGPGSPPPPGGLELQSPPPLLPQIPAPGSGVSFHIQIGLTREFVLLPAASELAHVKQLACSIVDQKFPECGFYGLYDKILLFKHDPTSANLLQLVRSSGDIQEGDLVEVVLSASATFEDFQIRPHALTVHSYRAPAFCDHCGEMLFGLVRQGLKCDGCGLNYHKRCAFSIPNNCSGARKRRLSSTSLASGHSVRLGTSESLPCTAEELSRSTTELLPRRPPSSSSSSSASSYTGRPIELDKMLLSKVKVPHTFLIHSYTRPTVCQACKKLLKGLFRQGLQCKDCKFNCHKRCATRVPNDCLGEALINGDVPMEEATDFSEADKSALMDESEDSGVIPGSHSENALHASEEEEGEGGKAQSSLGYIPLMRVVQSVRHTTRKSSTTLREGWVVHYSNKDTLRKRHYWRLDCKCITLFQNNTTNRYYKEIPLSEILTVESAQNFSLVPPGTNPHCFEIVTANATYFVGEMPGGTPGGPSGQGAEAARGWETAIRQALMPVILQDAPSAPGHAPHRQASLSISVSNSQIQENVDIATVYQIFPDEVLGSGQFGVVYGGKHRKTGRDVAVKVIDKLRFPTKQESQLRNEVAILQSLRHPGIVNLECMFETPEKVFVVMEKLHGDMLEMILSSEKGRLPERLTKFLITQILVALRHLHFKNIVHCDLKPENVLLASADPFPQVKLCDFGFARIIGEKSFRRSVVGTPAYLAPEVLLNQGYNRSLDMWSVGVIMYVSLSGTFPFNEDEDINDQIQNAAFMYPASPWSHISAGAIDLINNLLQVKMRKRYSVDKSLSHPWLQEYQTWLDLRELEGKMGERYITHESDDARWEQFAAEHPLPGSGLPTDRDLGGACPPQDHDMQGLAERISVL
As to conditions: at 1 µM.

Assay [8] has as its target T2, Serine/threonine-protein kinase D2 (Homo sapiens). As to conditions: at 10 µM.
Assay [9] has as its target T3, cGMP-dependent protein kinase 1 (Homo sapiens) (UniProt Q13976).
T3 sequence (whole entry): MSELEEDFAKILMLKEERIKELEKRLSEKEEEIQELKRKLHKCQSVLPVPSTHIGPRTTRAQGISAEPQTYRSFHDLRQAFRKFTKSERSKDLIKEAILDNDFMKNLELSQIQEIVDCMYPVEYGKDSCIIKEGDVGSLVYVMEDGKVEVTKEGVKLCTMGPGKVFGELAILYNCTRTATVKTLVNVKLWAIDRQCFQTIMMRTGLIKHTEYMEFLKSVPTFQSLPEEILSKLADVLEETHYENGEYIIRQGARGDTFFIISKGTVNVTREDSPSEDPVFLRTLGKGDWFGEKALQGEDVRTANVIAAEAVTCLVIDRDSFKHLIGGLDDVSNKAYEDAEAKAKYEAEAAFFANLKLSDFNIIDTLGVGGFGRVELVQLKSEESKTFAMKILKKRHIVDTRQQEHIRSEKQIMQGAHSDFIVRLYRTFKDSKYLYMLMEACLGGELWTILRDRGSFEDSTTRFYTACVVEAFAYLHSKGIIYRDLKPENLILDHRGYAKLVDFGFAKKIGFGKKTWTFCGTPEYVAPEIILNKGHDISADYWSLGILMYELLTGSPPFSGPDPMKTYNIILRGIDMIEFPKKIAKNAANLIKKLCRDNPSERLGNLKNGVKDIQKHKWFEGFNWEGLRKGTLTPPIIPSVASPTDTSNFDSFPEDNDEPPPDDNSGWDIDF
As to conditions: at 1 µM.

Assay [10] deals with T3, cGMP-dependent protein kinase 1 (Homo sapiens). As to conditions: at 10 µM.
Assay [11] has the same target. As to conditions: at 1 µM. The source holds these as a separate data set.
Assay [12] shares this target. As to conditions: at 10 µM. This is another data set of the same source.
In assay [13] the target is Serine/threonine-protein kinase N2 (Homo sapiens) (UniProt Q16513). As to conditions: at 1 µM.
Sequence of Serine/threonine-protein kinase N2 (Homo sapiens) (Q16513 whole entry, looked up): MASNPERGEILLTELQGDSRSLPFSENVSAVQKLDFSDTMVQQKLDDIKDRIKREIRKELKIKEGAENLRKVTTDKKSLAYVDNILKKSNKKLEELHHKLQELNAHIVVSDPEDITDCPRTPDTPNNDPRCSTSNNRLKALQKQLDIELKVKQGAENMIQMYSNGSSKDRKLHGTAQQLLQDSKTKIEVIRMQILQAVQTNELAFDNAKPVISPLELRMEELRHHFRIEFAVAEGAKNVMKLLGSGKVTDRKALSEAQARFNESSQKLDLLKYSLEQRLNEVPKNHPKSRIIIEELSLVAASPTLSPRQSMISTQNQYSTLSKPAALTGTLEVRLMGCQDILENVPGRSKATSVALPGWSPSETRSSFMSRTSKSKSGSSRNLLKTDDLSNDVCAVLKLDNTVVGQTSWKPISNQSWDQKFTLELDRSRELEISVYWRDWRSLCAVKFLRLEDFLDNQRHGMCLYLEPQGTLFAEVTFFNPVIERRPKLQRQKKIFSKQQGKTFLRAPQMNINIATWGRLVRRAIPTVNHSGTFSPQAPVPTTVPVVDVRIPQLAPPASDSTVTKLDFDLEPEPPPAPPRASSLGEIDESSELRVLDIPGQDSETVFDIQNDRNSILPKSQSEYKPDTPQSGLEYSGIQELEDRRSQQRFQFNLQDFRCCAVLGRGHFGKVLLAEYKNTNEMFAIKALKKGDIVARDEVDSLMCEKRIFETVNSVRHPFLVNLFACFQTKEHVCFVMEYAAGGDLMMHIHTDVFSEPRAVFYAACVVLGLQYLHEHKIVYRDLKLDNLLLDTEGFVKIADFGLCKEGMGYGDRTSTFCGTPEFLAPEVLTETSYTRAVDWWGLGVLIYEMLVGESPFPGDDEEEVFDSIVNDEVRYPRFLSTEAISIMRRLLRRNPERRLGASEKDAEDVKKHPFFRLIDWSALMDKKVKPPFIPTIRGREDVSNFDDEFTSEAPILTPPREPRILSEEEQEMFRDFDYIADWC
Assay [14] shares this target. As to conditions: at 10 µM.
For assay [15], the target named is Insulin-like growth factor 1 receptor (Homo sapiens) (UniProt P08069). As to conditions: at 10 µM.
Sequence of Insulin-like growth factor 1 receptor (Homo sapiens) (P08069 31-736 limits assumed): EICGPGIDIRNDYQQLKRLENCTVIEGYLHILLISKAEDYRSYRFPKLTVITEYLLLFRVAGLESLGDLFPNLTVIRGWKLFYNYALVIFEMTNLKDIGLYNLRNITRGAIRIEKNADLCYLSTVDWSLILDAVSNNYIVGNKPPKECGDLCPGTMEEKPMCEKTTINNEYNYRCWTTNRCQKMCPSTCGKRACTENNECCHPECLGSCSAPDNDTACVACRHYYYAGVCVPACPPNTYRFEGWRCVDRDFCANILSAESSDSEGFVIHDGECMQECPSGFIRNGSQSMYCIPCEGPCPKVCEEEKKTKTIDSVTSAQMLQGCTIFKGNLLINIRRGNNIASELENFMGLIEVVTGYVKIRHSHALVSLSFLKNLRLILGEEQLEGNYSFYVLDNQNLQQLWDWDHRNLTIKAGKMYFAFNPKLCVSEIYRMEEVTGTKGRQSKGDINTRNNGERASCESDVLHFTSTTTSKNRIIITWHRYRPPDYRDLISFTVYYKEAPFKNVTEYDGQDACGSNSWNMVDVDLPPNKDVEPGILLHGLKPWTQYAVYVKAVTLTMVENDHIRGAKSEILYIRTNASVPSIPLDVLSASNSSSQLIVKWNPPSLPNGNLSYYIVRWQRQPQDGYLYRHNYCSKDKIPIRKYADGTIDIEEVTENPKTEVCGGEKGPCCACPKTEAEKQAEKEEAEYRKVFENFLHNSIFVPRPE
Sequence of Insulin-like growth factor 1 receptor (Homo sapiens) (P08069 741-1367 limits assumed): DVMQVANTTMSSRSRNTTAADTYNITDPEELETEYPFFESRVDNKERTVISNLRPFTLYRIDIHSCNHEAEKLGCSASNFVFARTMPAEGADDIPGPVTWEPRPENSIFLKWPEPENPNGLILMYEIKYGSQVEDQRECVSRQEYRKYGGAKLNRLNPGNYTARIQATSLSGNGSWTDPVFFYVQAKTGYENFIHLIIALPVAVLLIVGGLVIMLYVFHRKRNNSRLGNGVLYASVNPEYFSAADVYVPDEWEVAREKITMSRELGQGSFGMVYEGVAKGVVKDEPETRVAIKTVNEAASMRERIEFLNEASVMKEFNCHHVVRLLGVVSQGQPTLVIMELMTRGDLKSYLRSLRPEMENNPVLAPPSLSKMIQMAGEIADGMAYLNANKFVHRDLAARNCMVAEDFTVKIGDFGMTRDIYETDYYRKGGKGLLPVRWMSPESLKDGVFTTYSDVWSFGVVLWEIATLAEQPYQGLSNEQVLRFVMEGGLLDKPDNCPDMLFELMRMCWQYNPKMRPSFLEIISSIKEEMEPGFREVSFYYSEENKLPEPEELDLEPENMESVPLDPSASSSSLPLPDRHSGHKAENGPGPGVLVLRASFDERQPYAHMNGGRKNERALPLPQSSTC
The target of assay [16] is T4, Protein kinase C zeta type (Homo sapiens) (UniProt Q05513).
T4 sequence (whole entry): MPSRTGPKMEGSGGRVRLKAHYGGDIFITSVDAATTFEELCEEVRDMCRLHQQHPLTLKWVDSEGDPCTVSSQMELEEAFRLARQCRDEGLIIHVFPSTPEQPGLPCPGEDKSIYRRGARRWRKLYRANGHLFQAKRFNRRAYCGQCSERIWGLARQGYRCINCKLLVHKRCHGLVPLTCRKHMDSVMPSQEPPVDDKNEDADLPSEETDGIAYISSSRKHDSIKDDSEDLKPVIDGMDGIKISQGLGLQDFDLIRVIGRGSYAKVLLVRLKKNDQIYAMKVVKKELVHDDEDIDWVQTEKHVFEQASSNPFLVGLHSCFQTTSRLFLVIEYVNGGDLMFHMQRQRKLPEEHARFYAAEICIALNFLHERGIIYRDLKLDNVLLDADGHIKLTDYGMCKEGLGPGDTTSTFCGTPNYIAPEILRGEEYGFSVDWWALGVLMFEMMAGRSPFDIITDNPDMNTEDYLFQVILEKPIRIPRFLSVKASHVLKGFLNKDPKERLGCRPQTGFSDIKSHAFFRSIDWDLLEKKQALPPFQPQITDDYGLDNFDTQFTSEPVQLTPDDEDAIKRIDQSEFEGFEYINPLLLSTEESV
As to conditions: at 10 µM.

The target in assay [17] is T5, Protein kinase C iota type (Homo sapiens) (UniProt P41743).
T5 sequence (whole entry): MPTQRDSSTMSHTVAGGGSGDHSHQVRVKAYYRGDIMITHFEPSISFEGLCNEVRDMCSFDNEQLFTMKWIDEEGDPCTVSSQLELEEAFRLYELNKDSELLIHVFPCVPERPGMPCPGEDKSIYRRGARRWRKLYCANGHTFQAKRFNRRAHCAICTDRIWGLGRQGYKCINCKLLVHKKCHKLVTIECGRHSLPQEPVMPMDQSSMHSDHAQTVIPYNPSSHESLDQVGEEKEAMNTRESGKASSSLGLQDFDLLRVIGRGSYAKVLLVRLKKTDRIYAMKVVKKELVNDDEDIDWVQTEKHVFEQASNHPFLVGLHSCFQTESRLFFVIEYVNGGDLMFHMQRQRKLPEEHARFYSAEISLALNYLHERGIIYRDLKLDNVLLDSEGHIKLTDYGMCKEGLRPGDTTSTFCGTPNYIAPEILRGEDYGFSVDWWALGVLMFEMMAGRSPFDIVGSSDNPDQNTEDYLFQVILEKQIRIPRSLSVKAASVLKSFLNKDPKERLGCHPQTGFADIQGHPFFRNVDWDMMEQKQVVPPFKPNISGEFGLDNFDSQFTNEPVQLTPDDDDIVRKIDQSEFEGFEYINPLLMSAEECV
As to conditions: at 1 µM.

Assay [18] addresses T5, Protein kinase C iota type (Homo sapiens). As to conditions: at 10 µM.
Assay [19] addresses T6, MAP kinase-activated protein kinase 5 (Homo sapiens) (UniProt Q8IW41).
T6 sequence (whole entry): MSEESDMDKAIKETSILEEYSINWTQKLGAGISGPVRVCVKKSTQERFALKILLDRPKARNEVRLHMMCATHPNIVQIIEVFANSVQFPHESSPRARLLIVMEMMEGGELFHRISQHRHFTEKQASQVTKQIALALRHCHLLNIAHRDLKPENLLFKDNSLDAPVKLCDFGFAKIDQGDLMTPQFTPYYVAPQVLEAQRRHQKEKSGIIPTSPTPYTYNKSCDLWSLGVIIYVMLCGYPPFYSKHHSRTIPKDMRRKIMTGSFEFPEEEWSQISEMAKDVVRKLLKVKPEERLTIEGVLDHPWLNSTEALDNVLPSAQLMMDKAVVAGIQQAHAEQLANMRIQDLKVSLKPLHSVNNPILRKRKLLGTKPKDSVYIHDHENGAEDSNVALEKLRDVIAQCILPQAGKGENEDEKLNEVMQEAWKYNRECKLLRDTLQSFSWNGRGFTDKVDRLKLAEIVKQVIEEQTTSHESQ
As to conditions: at 1 µM.

Assay [20] deals with T6, MAP kinase-activated protein kinase 5 (Homo sapiens). As to conditions: at 10 µM.

Sequence of Protein kinase C eta type (Homo sapiens) (P24723 whole entry): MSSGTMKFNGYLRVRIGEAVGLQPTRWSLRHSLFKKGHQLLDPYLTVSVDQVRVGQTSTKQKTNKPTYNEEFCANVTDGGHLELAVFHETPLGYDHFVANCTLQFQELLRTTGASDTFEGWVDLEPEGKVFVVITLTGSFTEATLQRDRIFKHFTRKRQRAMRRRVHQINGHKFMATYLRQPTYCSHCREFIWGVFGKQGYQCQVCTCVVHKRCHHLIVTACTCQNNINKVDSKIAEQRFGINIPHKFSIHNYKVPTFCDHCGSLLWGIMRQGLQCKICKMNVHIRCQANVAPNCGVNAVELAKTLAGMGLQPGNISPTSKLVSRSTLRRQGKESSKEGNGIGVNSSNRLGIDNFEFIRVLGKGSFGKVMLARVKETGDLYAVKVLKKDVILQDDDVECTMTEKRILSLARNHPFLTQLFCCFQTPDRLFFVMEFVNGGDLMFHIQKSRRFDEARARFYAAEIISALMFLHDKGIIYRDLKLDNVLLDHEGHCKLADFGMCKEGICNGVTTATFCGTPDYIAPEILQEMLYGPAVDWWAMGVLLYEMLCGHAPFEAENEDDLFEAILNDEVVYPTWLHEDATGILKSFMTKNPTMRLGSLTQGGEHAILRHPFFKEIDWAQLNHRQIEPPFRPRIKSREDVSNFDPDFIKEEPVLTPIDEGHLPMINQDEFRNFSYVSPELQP
Sequence of Protein kinase C theta type (Homo sapiens) (Q04759 whole entry, looked up): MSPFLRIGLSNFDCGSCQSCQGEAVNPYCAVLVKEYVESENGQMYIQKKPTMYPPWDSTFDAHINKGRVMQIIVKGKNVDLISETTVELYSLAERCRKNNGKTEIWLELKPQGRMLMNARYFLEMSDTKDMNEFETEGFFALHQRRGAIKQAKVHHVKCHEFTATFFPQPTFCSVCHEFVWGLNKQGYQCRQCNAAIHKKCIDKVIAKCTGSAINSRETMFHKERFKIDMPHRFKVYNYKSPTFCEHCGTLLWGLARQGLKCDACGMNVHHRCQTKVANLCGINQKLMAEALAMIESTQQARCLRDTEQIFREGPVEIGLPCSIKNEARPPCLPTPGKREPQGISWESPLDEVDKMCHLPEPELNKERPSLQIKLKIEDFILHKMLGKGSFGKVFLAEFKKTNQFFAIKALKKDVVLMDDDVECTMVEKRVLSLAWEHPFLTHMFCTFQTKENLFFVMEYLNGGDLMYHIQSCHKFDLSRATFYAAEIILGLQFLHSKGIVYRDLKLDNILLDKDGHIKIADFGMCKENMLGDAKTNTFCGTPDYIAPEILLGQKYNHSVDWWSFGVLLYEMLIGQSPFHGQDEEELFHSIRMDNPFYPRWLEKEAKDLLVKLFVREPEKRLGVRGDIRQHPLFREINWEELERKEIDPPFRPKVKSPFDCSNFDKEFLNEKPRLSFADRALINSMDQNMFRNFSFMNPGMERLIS

Consider `O=C1NC(=O)c2c1c1c3ccccc3n3c1c1c2c2ccccc2n1C1CCC3O1`, for which the residual activity was 89% in assay [1]; 81% in assay [2]; 7% in [3]; 13% in [4]; 87% in [5]; 49% in assay [6]. Further, the residual activity came to 92% in [7]; 90% in assay [8]; 84% in [9]; 73% in assay [10]; 76% in assay [11]; 74% in assay [12]. Moreover, the residual activity in assay [13] came to 47%; in [14], 25%.
Consider `COc1cc(OC)c(/C=C2\C(=O)Nc3ccccc32)c(OC)c1`, for which the residual activity in assay [15] is 133%; in [1], 94%; in assay [2], 94%; in assay [3] it was 85%; in [4] it was 90%; in assay [5], 84%. In addition, the residual activity in [6] came to 90%; in assay [7], 108%; in assay [8], 105%; in assay [9], 97%; in assay [10] it was 108%; in assay [11], 83%. In addition, the residual activity in [12] was 73%; in assay [13] it was 99%; in [14], 87%.
Consider `O=c1[nH]c2ccccc2n1C1CCN(Cc2ccc(-c3nc4cc5[nH]cnc5cc4nc3-c3ccccc3)cc2)CC1`, for which the residual activity in assay [15] stood at 39%; in assay [16], 97%; in assay [1] it was 120%; in [2] it was 83%; in [3] it was 104%; in assay [4], 109%. For the same molecule, the residual activity in assay [17] was 87% (inactive); in assay [18], 90%; in assay [5], 96%; in assay [6], 97%; in assay [7], 100%; in assay [8] it was 108%. Further, the residual activity in assay [9] was 108%; in assay [10], 110%; in assay [11], 86%; in assay [12], 97%; in assay [19], 75%; in assay [20], 37%. Moreover, the residual activity was found to be 112% in assay [13] and 115% in [14].
`COc1ccc2c(c[n+](C)c3c4cc5c(cc4ccc23)OCO5)c1OC`: the residual activity is 131% in [15]; 75% in [16]; 90% in [3]; 66% in [4]; 98% (inactive) in [17]; 81% in assay [18]. Moreover, the residual activity in assay [5] stood at 110%; in assay [6], 61%; in assay [10], 92%; in [11] it was 92%; in [12], 87%; in assay [19], 84%. For the same molecule, the residual activity in assay [20] is 52%; in [14], 92%.

Source of the values: ChEMBL document CHEMBL2218924, “A broad activity screen in support of a chemogenomic map for kinase signalling research and drug discovery” (Biochem J, 2013).
